Consider six compounds from PubChem BioAssay (Tox21).

The nature of assay [1]: qHTS assay to identify small molecule agonists of the constitutive androstane receptor (CAR) signaling pathway - cell viability counter screen (AID 1224836). Further: on the % scale 0 is the no-effect control and ±100 the full control effect; nearly all actives have a fitted effect of over 45% in size. In short, it runs like this:
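Cells were seeded and incubated 4 hrs. Compounds were added across 15 concentrations together with PK11195 at 0.75 uM final. Plates were incubated 23 hrs at 37 C. CellTiter-Fluor was added and fluorescence measured.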
A general note: Quantitative high-throughput screening tests each substance at several concentrations.

Assay [2] can be described thus: qHTS assay to identify small molecule antagonists of the constitutive androstane receptor (CAR) signaling pathway - cell viability counter screen (AID 1224837). Further: on the % scale 0 is the no-effect control and ±100 the full control effect; nearly all actives have a fitted effect of over 45% in size. In short, it runs like this: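 HepG2 cells stably carrying hCAR and CYP2B6-2.2kb reporter, stimulated with 50 nM CITCO and compounds at 15 concentrations for 23 h at 37 C. Viability measured by CellTiter-Fluor fluorescence.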

In assay [3] the target is Nuclear receptor subfamily 1 group I member 3 (Homo sapiens) (UniProt Q14994). As to the kind of experiment: qHTS assay to identify small molecule antagonists of the constitutive androstane receptor (CAR) signaling pathway (AID 1224838). Further: on the % scale 0 is the no-effect control and ±100 the full control effect; nearly all actives have a fitted effect of over 40% in size. In short, it runs like this:
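HepG2 cells stably carrying hCAR and a CYP2B6-2.2kb luciferase reporter, seeded 4 hrs before compound (15 concentrations). Stimulated with 50 nM CITCO for 24 hr at 37 C. ONE-Glo luminescence read after 30 min at room temperature.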

The target is the same in assay [4]. As to the kind of experiment: qHTS assay to identify small molecule agonists of the constitutive androstane receptor (CAR) signaling pathway (AID 1224839). Further: on the % scale 0 is the no-effect control and ±100 the full control effect; nearly all actives have a fitted effect of over 15% in size. The essentials: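 Cells were plated and incubated 4 hrs, then dosed with compounds at 15 concentrations. PK11195 was added to 0.75 uM final. After 24 hrs at 37 C, luciferase luminescence was measured.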
Assay [5] is described as follows: qHTS assay to identify small molecule antagonists of the estrogen related receptor signaling pathway with the pleiotropic PPARgamma coactivator (PGC) from Tox21 10K library - cell viability counter screen (AID 1224840; active means well fitted cell-killing curve with a large enough effect in the repeat runs, not every such curve was filed as active; further: on the % scale 0 is the no-effect control and ±100 the full control effect; nearly all actives have a fitted effect of over 40% in size). In short, it runs like this:
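PGC/ERR cells (2,000/well) plated 6 h, then compound-treated for 17.5 h at 37 C. Viability measured by CellTiter-Fluor fluorescence after 30 min at 37 C, multiplexed with the pathway assay.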

The target of assay [6] is Thyrotropin receptor (Homo sapiens) (UniProt P16473). As to the kind of experiment: qHTS assay to identify small molecule agonists of the thyroid stimulating hormone receptor (TSHR) signaling pathway (AID 1224843; calls by dose curve; further: on the % scale 0 is the no-effect control and ±100 the full control effect; nearly all actives have a fitted effect of over 45% in size). The essentials:
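Screening of the Tox21 10K collection used HEK293 cells engineered with TSHR at 800 cells per well. After a 30-min room-temperature compound exposure, HTRF cAMP reagents were added and fluorescence recorded 1 h later.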

Assay [7] in a line: qHTS assay to identify small molecule agonists of the hypoxia (HIF-1) signaling pathway - cell viability counter screen (AID 1224844; calls by dose curve; further: nearly all actives have a fitted effect of over 50% in size; further: potency means the concentration at half of the fitted maximal effect). In short, it runs like this: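 HRE-bla ME-180 cells, 2,000/well in 0.5% dialyzed FBS medium, treated 17 h at 37C with compounds. Viability read in the same wells as the bla reporter, by CellTiter-Glo luminescence after 30 min at room temperature.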

Assay [8] is described as follows: qHTS assay to identify small molecule agonists of H2AX (AID 1224845; active means well fitted activation curve with a large enough effect in the signal ratio in the repeat runs, not every such curve was filed as active; the % refers to the signal ratio; further: on the % scale 0 is the no-effect control and ±100 the full control effect). The essentials: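 Phospho-H2AX Ser139 measured by HTRF (ex 320 nm; em 665 and 620 nm) after 24 hr antibody incubation. Compounds, 15 concentrations, 0.76% DMSO, were applied to CHO-K1 cells for 3hr at 37C before lysis.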
Assay [9] in a line: qHTS assay to identify small molecule agonists of the hypoxia (HIF-1) signaling pathway (AID 1224846; active means well fitted activation curve with a large enough effect in the signal ratio in the repeat runs, not every such curve was filed as active; the % refers to the signal ratio; further: on the % scale 0 is the no-effect control and ±100 the full control effect). The essentials:
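HRE-bla ME-180 beta-lactamase reporter cells in medium with 0.5% dialyzed FBS, pre-incubated 5 h then exposed to compounds 17 h at 37C, 5% CO2; reporter induction read with CCF4-AM FRET substrate.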

Assay [10] in a line: qHTS RealTime-Glo MT Cell Viability Assay in HepG2 cells - 24 hour (AID 1224867). Further: on the % scale 0 is the no-effect control and ±100 the full control effect; nearly all actives have a fitted effect of over 50% in size. The essentials: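 HepG2 suspension premixed with RealTime-Glo reagents is plated at 600 cells per well and left 5 h at 37 C/5% CO2. Compounds in DMSO then go in, and bioluminescence reflecting viable cell number is recorded over 40 h.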
Assay [11] is described as follows: qHTS RealTime-Glo MT Cell Viability Assay in HEK293 cells - 32 hour (AID 1224868). Further: nearly all actives have a fitted effect of over 50% in size. Further: potency means the concentration at half of the fitted maximal effect. The essentials:
(§1)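 Reads taken at 0, 8, 16, 24, 32 and 40 h from the same wells. HEK293 cells (600/well) carried RealTime-Glo reagents from seeding, with compound added after a 5 h settle at 37 C.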

Assay [12] in a line: A CellTox Green Cytotoxicity Assay to monitor cytotoxicity in HEK293 cells - 40 hour (AID 1224871). Further: nearly all actives have a fitted effect of over 45% in size. Further: potency means the concentration at half of the fitted maximal effect. The essentials: (§2)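 HEK293 cells, 600/well, were preincubated 5 hours and then exposed to compounds at 37 C for up to 40 hours. A cell-impermeant cyanine dye staining dead-cell DNA was read by fluorescence at 0, 8, 16, 24, 32 and 40 h time points.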
Assay [13] is described as follows: qHTS assay to identify small molecule antagonists of the estrogen related receptor signaling pathway with the pleiotropic PPARgamma coactivator (PGC) from Tox21 10K library (AID 1224841; call rule not given here; further: actives are mostly falling curves and most rising ones were filed inactive; nearly all actives have a fitted effect of over 50% in size; further: potency means the concentration at half of the fitted maximal effect). In short, it runs like this:
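PGC/ERR cell line, 2,000 cells/well, pre-incubated 6 hours at 37 C, then exposed to compounds for 18 hours at 37 C; luciferase read with One-Glo luminescence after 30 min at room temperature.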

Assay [14] is described as follows: qHTS assay to identify small molecule agonists of the estrogen related receptor signaling pathway with the pleiotropic PPARgamma coactivator (PGC) from Tox21 10K library (AID 1224842). Further: on the % scale 0 is the no-effect control and ±100 the full control effect; nearly all actives have a fitted effect of over 15% in size. In short, it runs like this: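 Luminescence from One-Glo (30 min, room temperature) measured after PGC/ERR cells had 18 h at 37 C with pinned compound (23 nL in DMSO). Cells had been seeded at 2,000 per well and pre-incubated 6 h.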

A short description of assay [15]: qHTS assay to identify small molecule agonists of H2AX - cell viability counter screen (AID 1224847; calls by dose curve; further: nearly all actives have a fitted effect of over 30% in size; further: potency means the concentration at half of the fitted maximal effect). The essentials: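 Cytotoxicity counter screen in wild-type CHO-K1 cells: a 3 hr compound treatment at 37C across 15 concentrations, followed by CellTiter-Glo luminescence to gauge viable cells.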
Assay [16] in a line: qHTS assay to identify small molecule agonists of the estrogen related receptor (ERR) signaling pathway from Tox21 library (AID 1224849; calls by dose curve; further: on the % scale 0 is the no-effect control and ±100 the full control effect; nearly all actives have a fitted effect of over 15% in size). Particulars: ERR reporter cell line, ONE-Glo luciferase, 18 h. In short, it runs like this:
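ERR reporter cells (NTP line) pre-incubated 6 hours at 37 C, then exposed to compounds for 18 hours at 37 C. ONE-Glo luciferase luminescence was read after 30 minutes at room temperature.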

Assay [17] in a line: A CellTox Green Cytotoxicity Assay to monitor cytotoxicity in HEK293 cells - 0 hour (AID 1224869). The essentials: as §2
A short description of assay [18]: qHTS RealTime-Glo MT Cell Viability Assay in HepG2 cells - 40 hour (AID 1224870). The essentials:
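Real-time viability: cells seeded at 600 per well together with NanoLuc and cell-permeant prosubstrate, compounds added after 5 h incubation. Luminescence tracked at 0, 8, 16, 24, 32 and 40 h of exposure.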

Assay [19] is described as follows: qHTS RealTime-Glo MT Cell Viability Assay in HEK293 cells - 16 hour (AID 1224872). Further: nearly all actives have a fitted effect of over 50% in size. Further: potency means the concentration at half of the fitted maximal effect. The essentials:
as §1

The nature of assay [20]: qHTS assay to identify small molecule antagonists of the estrogen related receptor (ERR) signaling pathway from Tox21 library (AID 1224848). The essentials: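 Antagonist-mode screen of the Tox21 10K library in an NTP-provided ERR reporter cell line; 18 h compound exposure at 37 C, luminescence measured with ONE-Glo.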

Where “and” joins values, the source holds several entries; their conditions need not be identical. Equal entries are not always repeated. Records with an inconclusive call do not appear. Some structures have more than one record in an assay (separate samples or runs), and their calls can disagree. Calls of active or inactive are those of the source. Unless noted, the call rests on the fitted dose curve; in most records, active means well fitted curve in the direction sought with a large enough effect in the repeat runs; inconclusive means weak or mixed curves; inactive means no such curve, though single readings can be large; an effect the other way counts as inactive or inconclusive.

Sequence of Nuclear receptor subfamily 1 group I member 3 (Homo sapiens) (Q14994 whole entry, looked up): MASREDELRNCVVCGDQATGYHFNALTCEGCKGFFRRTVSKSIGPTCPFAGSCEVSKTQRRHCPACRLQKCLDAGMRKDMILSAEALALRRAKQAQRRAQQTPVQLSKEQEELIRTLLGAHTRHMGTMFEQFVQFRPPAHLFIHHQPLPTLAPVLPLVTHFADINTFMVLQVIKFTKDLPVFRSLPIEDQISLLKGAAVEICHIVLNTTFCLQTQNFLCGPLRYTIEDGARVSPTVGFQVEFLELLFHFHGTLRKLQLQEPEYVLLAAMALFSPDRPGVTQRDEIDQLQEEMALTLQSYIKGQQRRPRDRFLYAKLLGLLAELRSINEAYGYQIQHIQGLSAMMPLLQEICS
Sequence of Thyrotropin receptor (Homo sapiens) (P16473 whole entry, looked up): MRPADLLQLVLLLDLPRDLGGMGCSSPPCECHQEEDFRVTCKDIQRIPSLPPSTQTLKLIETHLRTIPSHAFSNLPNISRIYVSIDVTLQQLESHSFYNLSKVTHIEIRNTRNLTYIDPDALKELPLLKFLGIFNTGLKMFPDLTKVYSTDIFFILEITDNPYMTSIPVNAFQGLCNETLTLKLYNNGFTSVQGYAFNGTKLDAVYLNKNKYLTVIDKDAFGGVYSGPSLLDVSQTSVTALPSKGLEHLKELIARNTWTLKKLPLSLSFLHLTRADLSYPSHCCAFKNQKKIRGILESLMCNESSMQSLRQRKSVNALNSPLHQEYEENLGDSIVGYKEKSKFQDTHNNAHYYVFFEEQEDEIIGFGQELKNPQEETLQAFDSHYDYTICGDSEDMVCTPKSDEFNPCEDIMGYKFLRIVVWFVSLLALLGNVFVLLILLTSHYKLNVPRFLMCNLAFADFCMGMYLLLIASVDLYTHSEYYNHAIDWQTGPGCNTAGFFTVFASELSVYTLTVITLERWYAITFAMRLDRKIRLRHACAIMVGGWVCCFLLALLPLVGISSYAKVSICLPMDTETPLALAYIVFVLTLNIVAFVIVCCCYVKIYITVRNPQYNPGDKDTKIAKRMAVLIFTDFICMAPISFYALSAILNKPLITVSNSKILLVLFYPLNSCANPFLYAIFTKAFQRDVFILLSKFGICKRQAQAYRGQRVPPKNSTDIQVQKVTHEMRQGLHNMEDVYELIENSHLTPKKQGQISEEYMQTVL

As for `Cc1cc(C(C)(C)C)c(O)c(C(C)(C)C)c1`, the Potency entry in assay [1], in assay [2], in assay [3], in assay [4], in [5] and in assay [6] was “inactive” throughout. Moreover, the Potency entry in assay [7], in assay [8], in assay [9], in assay [10] and in assay [11] was “inactive” in each case. Besides, the Potency in assay [12] is 49.1 µM (active).

As to `c1cnc2cc3c(cc2n1)C1CNCC3C1`, the Potency result in assay [1], in assay [2], in assay [3], in [4], in assay [5] and in [13] was “inactive” throughout. Besides, the Potency result in [14], in assay [7], in assay [8], in assay [9], in [15] and in assay [10] was “inactive” each time. Also, the Potency result in assay [11], in [17], in assay [18], in assay [12] and in assay [19] was “inactive” throughout. Besides, the activity change, positive = activation in [16] (at 42.5 µM (top of the series)) is 1.11% (inactive).

On to `C1COC(NC(C2CC2)C2CC2)=N1`, for which the Potency result in [1], in assay [2], in assay [3], in assay [4], in [5] and in assay [13] was “inactive” in each case. The Potency entry in assay [14], in assay [6], in [8], in assay [15], in [10] and in assay [11] was “inactive” in each case. For the same compound, the Potency result in assay [17], in assay [12] and in assay [19] was “inactive” in each case. The activity change, positive = activation in assay [16] (at 42.5 µM (top of the series)) was -1.34% (inactive).

In the case of `CC(=O)OCC1=C(C(=O)O)N2C(=O)[C@@H](NC(=O)Cc3cccs3)[C@H]2SC1`, the Potency result in [1], in assay [2], in assay [3], in [4], in assay [5] and in [6] was “inactive” throughout. For the same compound, the Potency entry in [7], in [8], in assay [9], in assay [15], in assay [10] and in assay [11] was “inactive” throughout. For the same compound, the Potency result in assay [17], in assay [18], in assay [12] and in assay [19] was “inactive” each time.

As for `O=C(Cl)c1cccc(C(=O)Cl)c1`, the Potency result in assay [1], in [2], in assay [3], in assay [4], in assay [5] and in assay [6] was “inactive” throughout. For the same compound, the Potency result in assay [7], in assay [8], in [9], in assay [15], in assay [10] and in assay [11] was “inactive” in each case. The Potency entry in assay [12] and in assay [19] was “inactive” throughout.

On to `CC(C)(C)c1ccc(O)c(C(C)(C)C)c1`, for which the Potency result in assay [1], in assay [2], in [3], in [4], in [14] and in [17] was “inactive” each time. Also, the Potency in [13] is 54.3 µM (active) and inactive; in assay [7], 43.5 µM (active); in assay [15], 89.4 µM (active); in assay [20], 54.3 µM (active) and 61.1 µM (active); in [11], 38.7 µM (active); in [12], 24.4 µM (active) and 34.7 µM (active). In addition, the Potency in assay [19] is 34.5 µM (active). The activity change, positive = activation in assay [16] (at 92.4 µM (top of the series)) is -41% (inactive) and -33.5% (inactive).
